These results are taken from PubChem BioAssay.

Values joined by “and” are separate entries in the source; they are usually repeats but may differ in a detail not shown here. Identical values can stand only once. Active and inactive are the calls of the source.

Test [1] relates to Human papillomavirus type 1a protein E7 (residues 44-93). The experiment in a line: small molecules binding HPV E7 44-93 – biochemical, small-molecule microarray, residues 44-93, 635 nm fluorescence, primary screen (AID 1108).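 Further: E7 fragment applied at 1 µg/mL in TBST for 1 h at 4 C; score combines spot fluorescence with its signal to noise ratio.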 Particulars: fluorescence 635 nm, higher = more signal.
The nature of test [2]: hepatitis C replication reporter changes, two-sided – Huh7 cells, luciferase reporter, HCV replication inhibitor project, primary screen (AID 1109).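 Further: huh7 hepatoma cells harbouring a luciferase neomycin HCV replicon reporter; luciferase luminescence as measure of HCV replicon replication; test concentration not given here.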 As to conditions: Huh7 HCV replicon luciferase reporter, 48 h; higher = more signal.
The target of test [3] is Left-right determination factor 2 (Homo sapiens) (UniProt O00292). The experiment in a line: small molecules binding LEFTY2 protein – biochemical, small-molecule microarray, 635 nm fluorescence scan, primary screen (AID 1110). Particulars: higher = more signal.
For test [4], the target named is Calmodulin-1 (Homo sapiens) (UniProt P0DP23). The test is described as follows: small molecules binding calmodulin-1 with EGTA – biochemical, small-molecule microarray, Cy5-labelled CALM1, profiling panel (AID 1111).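 Further: labelled calmodulin applied in Tris saline Tween buffer holding calcium plus EGTA and DTT.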 Particulars: Cy5-CALM1 binding fluorescence, higher = more signal.
For test [5] the target is unchanged. The test is described as follows: small molecules binding Ca-loaded calmodulin-1 – biochemical, small-molecule microarray, Cy5-labelled CALM1, plus calcium, artefact control for SMM control-protein annotation, profiling panel (AID 1112).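 Further: score merges spot fluorescence with signal to noise from triplicate slides.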 Particulars: Cy5-CALM1 binding fluorescence, higher = more signal.
Test [6] can be described thus: probe aWnt5a binding to arrayed compounds – biochemical, biotinylated probe, 635/667 nm fluorescence, primary screen (AID 1113).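 Further: score merges 667 nm fluorescence intensity with signal-to-noise per printed feature.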 Particulars: small-molecule microarray, higher = more signal.
A short description of test [7]: probe aShh binding to arrayed compounds – biochemical, biotinylated probe, 635/667 nm fluorescence, primary screen (AID 1114).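 Further: probe is biotin-labelled aShh protein from a stem cell growth factor screen; measures binding of labelled protein to compounds printed on the slide; score merges feature fluorescence at 667 nm with signal-to-noise.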 As to conditions: small-molecule microarray, higher = more signal.
Test [8] in a line: probe aNog binding to arrayed compounds – biochemical, biotinylated probe, 635/667 nm fluorescence, primary screen (AID 1115).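 Further: probe is biotinylated aNog protein used at 0.15 µg/mL for 1 h at 4 C; z-score combines 667 nm fluorescence of each spot with its signal to noise.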 As to conditions: small-molecule microarray, higher = more signal.
The target in test [9] is Torsin-1A-interacting protein 1 (Homo sapiens) (UniProt Q5JTV8). The experiment in a line: compound microarray binding of lysate hLAP1 – cell lysate, small-molecule microarray, COS7 lysate, 635/667 nm fluorescence, primary screen (AID 1116). Particulars: 635 nm fluorescence, higher = more signal.
Test [10] concerns the target Alpha-bungarotoxin (Bungarus multicinctus) (UniProt P60615). The test is described as follows: compounds binding labelled alpha-BTX control protein – biochemical, small-molecule microarray, Alexa647 label, 635/667 nm fluorescence, artefact control for SMM control protein annotation, profiling panel (AID 1117). As to conditions: alpha-BTX-A647 binding fluorescence, higher = more signal.

Test [11] concerns the target Albumin (Bos taurus) (UniProt P02769). The test is described as follows: compounds binding labelled BSA control protein – biochemical, small-molecule microarray, Alexa647 label, 635/667 nm fluorescence, artefact control for SMM control protein annotation, profiling panel (AID 1118).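 Further: score merges 667 nm emission intensity and signal-to-noise per printed compound spot.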 Particulars: BSA-A647 binding, fluorescence 635 nm, higher = more signal.
Test [12] can be described thus: probe aXIP binding to arrayed compounds – biochemical, NeuroSMM set, 635/667 nm fluorescence, primary screen (AID 1119).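 Further: probe is the protein aXip251-270 applied at 1 µg/mL to compound-printed slides; binding of probe to printed compounds measured as 667 nm fluorescence plus signal to noise.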 As to conditions: small-molecule microarray, higher = more signal, called active from +8 up or from −8 down.
Test [13] can be described thus: probe aNOTCH3 binding on compound microarray – biochemical, small-molecule microarray, 635/667 nm fluorescence, primary screen (AID 1120).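 Further: probe is a biotin-tagged antibody raised against NOTCH3 rather than NOTCH3 protein; score merges spot fluorescence near 667 nm with spot signal to noise.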 As to conditions: higher = more signal.
Test [14] is described as follows: probe aNOTCH2 binding on compound microarray – biochemical, small-molecule microarray, 635/667 nm fluorescence, primary screen (AID 1121).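 Further: score merges feature fluorescence read at 667 nm with its signal to noise.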 Particulars: higher = more signal.
The target in test [15] is Carbonic anhydrase 2 (Homo sapiens) (UniProt P00918). The test is described as follows: compounds binding carbonic anhydrase 2 – biochemical, small-molecule microarray, Alexa647-labelled CAII, profiling panel (AID 1122). As to conditions: CAII-A647 binding fluorescence, higher = more signal.
Test [16] is described as follows: COS7 lysate on small-molecule microarray, probe aHis, 635 nm (AID 1123).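 Further: z-score combines 667nm fluorescence intensity with signal-to-noise per printed compound spot.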 Particulars: COS7 cell lysate, fluorescence, higher = more signal.
A short description of test [17]: probe aLAP1 signal on lysate-treated microarray – cell lysate, small-molecule microarray, COS7 lysate, primary screen (AID 1124).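 Further: lysate comes from COS7 cells expressing LAP1 and is applied at 0.3 µg/mL; score merges spot fluorescence near 667 nm with signal-to-noise over triplicate slides.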 Particulars: probe aLAP1, fluorescence, higher = more signal.
The subject of test [18] is Sam68 (KHDRBS1). The test is described as follows: compounds binding KHDRBS1 protein – biochemical, small-molecule microarray, 635 nm fluorescence, primary screen (AID 1125).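 Further: score merges 667 nm channel intensity with signal to noise over triplicate slides.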 As to conditions: higher = more signal.
Test [19] relates to Chordin-like protein 2 (CHRDL2). The test is described as follows: compounds binding chordin-like 2 – biochemical, small-molecule microarray, 635 nm fluorescence, primary screen (AID 1126).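 Further: printed compound slides probed with Chrdl2 protein at 4 µg/mL for 1 h at 4 C; score merges 667 nm emission intensity with signal to noise over three replicate slides.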 Particulars: fluorescence 635 nm, higher = more signal.
Test [20] deals with Concanavalin-A (Canavalia ensiformis) (UniProt P02866). The experiment in a line: compounds binding concanavalin A lectin – biochemical, small-molecule microarray, Alexa647 label, 635 nm, artefact control for SMM control protein annotation, primary screen (AID 1127).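 Further: z combines 667 nm emission intensity with signal-to-noise across three replicate slides.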 As to conditions: ConA-A647 binding fluorescence, higher = more signal.
Chain of Concanavalin-A (Canavalia ensiformis) (P02866 whole entry, looked up): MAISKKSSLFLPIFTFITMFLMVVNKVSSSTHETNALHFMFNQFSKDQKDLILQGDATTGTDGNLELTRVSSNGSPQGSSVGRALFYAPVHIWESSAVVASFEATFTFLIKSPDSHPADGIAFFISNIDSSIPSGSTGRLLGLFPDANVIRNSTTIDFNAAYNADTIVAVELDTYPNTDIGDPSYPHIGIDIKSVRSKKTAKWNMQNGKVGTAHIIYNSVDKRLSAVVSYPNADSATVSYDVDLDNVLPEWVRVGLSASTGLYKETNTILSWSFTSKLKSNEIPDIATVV

Chain of Alpha-bungarotoxin (Bungarus multicinctus) (P60615 whole entry, looked up): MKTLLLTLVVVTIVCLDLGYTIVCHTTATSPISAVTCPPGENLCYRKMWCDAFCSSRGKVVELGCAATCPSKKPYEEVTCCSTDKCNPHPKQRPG
Chain of Albumin (Bos taurus) (P02769 whole entry, looked up): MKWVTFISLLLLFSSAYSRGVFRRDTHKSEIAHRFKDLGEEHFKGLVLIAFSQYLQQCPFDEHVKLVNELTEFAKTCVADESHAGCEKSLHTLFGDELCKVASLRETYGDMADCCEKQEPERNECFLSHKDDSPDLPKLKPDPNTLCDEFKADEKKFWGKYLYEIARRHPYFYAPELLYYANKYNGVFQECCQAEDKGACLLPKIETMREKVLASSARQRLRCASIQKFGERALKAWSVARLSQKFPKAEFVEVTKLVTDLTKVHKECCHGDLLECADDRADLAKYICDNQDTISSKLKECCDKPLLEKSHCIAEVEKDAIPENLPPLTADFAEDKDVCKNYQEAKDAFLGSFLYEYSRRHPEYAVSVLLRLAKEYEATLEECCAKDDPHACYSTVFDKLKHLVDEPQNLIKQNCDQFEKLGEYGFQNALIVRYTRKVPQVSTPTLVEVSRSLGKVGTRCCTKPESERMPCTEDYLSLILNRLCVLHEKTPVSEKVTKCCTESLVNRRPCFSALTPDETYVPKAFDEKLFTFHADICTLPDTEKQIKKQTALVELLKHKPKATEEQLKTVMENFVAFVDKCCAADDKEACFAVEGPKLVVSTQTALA
Chain of Left-right determination factor 2 (Homo sapiens) (O00292 whole entry, looked up): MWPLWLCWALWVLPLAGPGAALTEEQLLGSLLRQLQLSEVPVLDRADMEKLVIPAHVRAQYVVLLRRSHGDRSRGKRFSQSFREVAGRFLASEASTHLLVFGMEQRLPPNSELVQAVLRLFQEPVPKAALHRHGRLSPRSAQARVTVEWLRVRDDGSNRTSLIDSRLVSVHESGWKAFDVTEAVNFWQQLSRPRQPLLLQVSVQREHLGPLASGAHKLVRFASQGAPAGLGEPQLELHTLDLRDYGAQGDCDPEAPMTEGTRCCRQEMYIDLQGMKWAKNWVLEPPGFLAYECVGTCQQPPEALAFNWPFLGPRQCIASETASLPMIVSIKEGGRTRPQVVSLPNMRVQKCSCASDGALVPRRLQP
Chain of Torsin-1A-interacting protein 1 (Homo sapiens) (Q5JTV8 whole entry, looked up): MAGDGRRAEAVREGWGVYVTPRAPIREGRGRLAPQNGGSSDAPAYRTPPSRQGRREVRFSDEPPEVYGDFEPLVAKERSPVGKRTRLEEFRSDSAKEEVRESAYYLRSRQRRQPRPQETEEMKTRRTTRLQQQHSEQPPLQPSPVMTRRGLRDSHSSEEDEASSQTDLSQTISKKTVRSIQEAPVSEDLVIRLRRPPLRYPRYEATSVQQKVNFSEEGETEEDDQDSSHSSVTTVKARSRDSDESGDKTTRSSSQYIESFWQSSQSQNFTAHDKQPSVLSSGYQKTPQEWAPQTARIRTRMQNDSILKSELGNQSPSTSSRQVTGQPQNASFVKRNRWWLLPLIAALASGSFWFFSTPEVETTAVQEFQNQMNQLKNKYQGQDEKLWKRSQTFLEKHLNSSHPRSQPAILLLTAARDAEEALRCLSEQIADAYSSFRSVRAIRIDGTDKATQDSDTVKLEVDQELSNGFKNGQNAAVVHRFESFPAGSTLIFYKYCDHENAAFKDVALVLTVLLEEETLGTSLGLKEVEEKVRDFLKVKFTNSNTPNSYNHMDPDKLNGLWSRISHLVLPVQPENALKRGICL

`C=CCN(CCCC)C(=O)C(c1cccs1)N(C(=O)/C=C\C(=O)O)c1c(Cl)cccc1CO` (stereo not given): the composite z-score in [1] was -1.23 and -1.01; in test [3], -3.75 and -3.83; in test [4], -0.731 and -0.883; in [5] it was 0.215 and 0.584; in test [6] it was -0.328 and -0.303; in [7], -0.0769 and -0.221. The composite z-score in [8] was -0.0173 and -0.0409; in test [9] it was -1.53 and -1.41; in [10] it was -1.09 and -1.15; in test [11], -0.854 and -0.198; in [13] it was -0.589 and -0.431; in [14] it was -0.162 and -0.147. In addition, the composite z-score in [15] is -0.3 and 0.0384; in test [16] it was -0.99 and -0.632; in test [17], -0.307 and 0.993; in test [18] it was -0.843 and -1.73; in [19], -4.02 and -2.94; in test [20] it was -3.43 and -2.5. Further, the z-score in test [2] was -0.765 and -0.992. In addition, the composite Z-score in [12] is -0.089 (inactive) and 0.339 (inactive).

Take `COC(=O)C1=C(C)N(Cc2ccccc2)C2=C3C(=O)N(c4ccccc4)C(=O)[C@@H]3[C@@](O)(C(=O)OC)C(=O)N2[C@@H]1c1ccccc1`: the composite z-score in test [1] is -0.996 and 0.49; in test [3] it was 0.269 and 0.49; in test [4], -0.101 and -0.0398; in test [5], -0.65 and -0.381; in [6] it was -0.124 and -0.0405; in test [7] it was 0.151 and 0.318. Moreover, the composite z-score in [8] was 0.0954 and -0.43; in [9], 0.792 and 1.32; in test [10], 0.231 and 1.87; in test [11], 0.361 and 0.207; in test [13], 0.236 and 0.116; in test [14], -0.0767 and -0.101. The composite z-score is 0.46 and 0.7 in test [15]; 0.241 and 0.608 in test [16]; 0.171 and 0.983 in [17]; 0.462 and 1.13 in test [18]; 0.513 and 0.402 in test [19]; -0.196 and 0.475 in test [20]. Besides, the z-score in test [2] was -0.0822 and -0.147. In addition, the composite Z-score in test [12] is 0.0519 (inactive) and 0.0894 (inactive).

`COC(=O)C1=C(C)N(Cc2ccccc2)[C@]23O[C@](C(=O)OC)(C(=O)N2[C@@H]1c1ccccc1)[C@@H](C(=O)OC)[C@H]3C(=O)OC`: the composite z-score is -1.08 and 0.025 in [1]; -0.2 and 0.674 in test [3]; -0.602 and 0.395 in test [4]; -0.636 and -0.505 in [5]; -0.173 and -0.16 in test [6]; -0.123 and -0.0553 in test [7]. In addition, the composite z-score in test [8] was -0.394 and -0.255; in [9], 0.118 and 0.409; in test [10] it was -1 and -0.239; in [11], 0.0583 and -0.396; in test [13] it was -0.0947 and -0.0892; in [14], -0.165 and -0.106. In addition, the composite z-score is 0.266 and -0.244 in test [15]; 0.189 and -0.172 in [16]; -0.429 and -0.258 in test [17]; -0.192 and 0.227 in [18]; -0.34 and 0.406 in [19]; -1.07 and 0.249 in test [20]. The z-score in [2] was -0.685 and 1.33. The composite Z-score in test [12] is -0.179 (inactive) and -0.813 (inactive).

As for `C=CCN(C(=O)C1N(C(C)(C)CO)C(=O)C2C(C(=O)O)C3C=CC21O3)c1ccc(OC)cc1` (stereo not given), the composite z-score in test [1] was -0.391 and -1.24; in [3], -2 and -4.13; in [4], -0.547 and -0.928; in [5], 0.455 and -0.116; in test [6] it was -0.256 and -0.116; in test [7], 0.0611 and -0.283. Also, the composite z-score is 0.265 and -0.0827 in test [8]; 1.86 and -0.125 in test [9]; -2.34 and -2.48 in test [10]; -0.821 and -2.22 in test [11]; -0.383 and -0.578 in test [13]; -0.154 and -0.147 in test [14]. In addition, the composite z-score in [15] is 0.548 and 0.314; in test [16], 0.0457 and -0.218; in test [17] it was 0.995 and -0.102; in test [18], -0.718 and -1.28; in [19], -4.67 and -4.11; in test [20] it was -0.79 and -1.96. For the same compound, the z-score in test [2] was 1.82 and -0.0108. The composite Z-score in test [12] is 1.39 (inactive) and -0.174 (inactive).

With `COC(=O)[C@H](C)NC(=O)CCC1CC(OC(=O)NCCc2ccc(F)cc2)CC2(CCCC(COC(=O)NCCCN3CCCC3=O)O2)O1` (stereo not given in full), the composite z-score in [1] is 1.39; in test [3] it was 1.21; in [4] it was 0.95; in test [5] it was -0.387; in [6], -0.172; in [7], 0.0278. Further, the composite z-score was 0.33 in test [8]; 1.05 in test [9]; 1.14 in test [10]; 0.171 in test [11]; 0.0159 in test [13]; 0.666 in test [14]. Moreover, the composite z-score in [15] worked out at 0.194; in test [16], 0.275; in [17], 0.0736; in test [18], 1.3; in test [19], 0.407; in [20], 1.07. The z-score in test [2] is -2.21. In addition, in test [12], the composite Z-score is 2.06 (inactive).
